The results in this text go back to PMC7862700, “An all-to-all approach to the identification of sequence-specific readers for epigenetic DNA modifications on cytosine”.

Holding throughout (experiment): DAPPL (digital affinity profiling via proximity ligation, sequencing); 10 mM Tris-HCl pH 7.5, 50 mM NaCl, 1 mM DTT, 4% glycerol, room temperature, 30 min; GST-TFs on glutathione beads, 16-mer random dsDNA library, 0.1% formaldehyde crosslink after washing; high values mean tight binding
Settings in all cases: protein: recombinant; tags: N-terminal GST; dsDNA, one strand shown

For one experiment, the target named is T1, ERF (Homo sapiens, UniProt P50548 1-548).
T1 sequence: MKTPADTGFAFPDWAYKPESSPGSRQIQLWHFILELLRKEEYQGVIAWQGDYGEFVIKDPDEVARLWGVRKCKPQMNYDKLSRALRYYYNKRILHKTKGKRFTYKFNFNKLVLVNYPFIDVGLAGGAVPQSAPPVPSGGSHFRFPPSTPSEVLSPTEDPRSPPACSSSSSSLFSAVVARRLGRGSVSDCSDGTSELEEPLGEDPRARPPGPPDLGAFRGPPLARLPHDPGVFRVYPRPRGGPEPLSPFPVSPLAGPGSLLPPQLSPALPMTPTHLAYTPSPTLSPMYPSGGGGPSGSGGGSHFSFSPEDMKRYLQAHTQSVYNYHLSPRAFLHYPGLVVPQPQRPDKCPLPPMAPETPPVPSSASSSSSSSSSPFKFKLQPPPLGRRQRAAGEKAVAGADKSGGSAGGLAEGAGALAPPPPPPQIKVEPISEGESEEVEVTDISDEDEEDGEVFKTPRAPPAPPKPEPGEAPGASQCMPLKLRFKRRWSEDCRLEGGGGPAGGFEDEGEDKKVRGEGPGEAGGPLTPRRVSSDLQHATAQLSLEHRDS
Summed up: (§1)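 Human transcription factors carrying a GST fusion were produced in yeast, bound to glutathione beads, tagged with DNA barcodes and pooled together with a tag-only sample. Each pool was held with 200 nmole of a random double-stranded 16-mer DNA library in Tris/NaCl/DTT/glycerol buffer for 30 min at room temperature, then washed, crosslinked in 0.1% formaldehyde, proximity-ligated with BsaI/T4 ligase (1 h, 37 °C), PCR-amplified and sequenced on an Illumina NextSeq500. Binding signal is the read frequency of each hexamer for a given factor divided by its frequency in the tag-only sample.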

Another experiment addresses T2, ETV3L (Homo sapiens, UniProt Q6ZN32 1-361).
T2 sequence: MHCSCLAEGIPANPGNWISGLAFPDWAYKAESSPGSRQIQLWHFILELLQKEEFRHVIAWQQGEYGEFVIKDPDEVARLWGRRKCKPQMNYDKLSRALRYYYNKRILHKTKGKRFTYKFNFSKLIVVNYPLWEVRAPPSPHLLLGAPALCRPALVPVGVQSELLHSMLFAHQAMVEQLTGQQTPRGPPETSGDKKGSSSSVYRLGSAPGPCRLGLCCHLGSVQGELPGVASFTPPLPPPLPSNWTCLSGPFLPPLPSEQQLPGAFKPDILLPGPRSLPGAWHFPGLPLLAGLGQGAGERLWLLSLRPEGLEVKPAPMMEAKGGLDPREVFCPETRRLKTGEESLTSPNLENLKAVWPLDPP
Summed up:
as §1

A further experiment has as its target T3, ETS2 (Homo sapiens, UniProt P15036 1-469).
T3 sequence: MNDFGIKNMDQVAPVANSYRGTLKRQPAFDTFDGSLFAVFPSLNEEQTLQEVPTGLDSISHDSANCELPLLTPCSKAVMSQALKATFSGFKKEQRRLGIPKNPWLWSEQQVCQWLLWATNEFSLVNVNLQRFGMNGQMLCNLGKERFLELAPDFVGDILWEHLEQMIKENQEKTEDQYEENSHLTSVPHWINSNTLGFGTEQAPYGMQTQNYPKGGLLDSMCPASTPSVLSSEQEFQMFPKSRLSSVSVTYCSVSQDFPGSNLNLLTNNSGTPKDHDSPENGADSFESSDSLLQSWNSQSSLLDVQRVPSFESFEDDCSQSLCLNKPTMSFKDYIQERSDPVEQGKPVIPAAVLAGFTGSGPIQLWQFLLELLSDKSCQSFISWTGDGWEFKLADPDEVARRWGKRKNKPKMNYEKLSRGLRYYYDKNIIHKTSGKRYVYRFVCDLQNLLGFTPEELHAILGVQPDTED
An outline of the steps: as §1

Another experiment has as its target T4, SPDEF (Homo sapiens, UniProt O95238 1-335).
T4 sequence: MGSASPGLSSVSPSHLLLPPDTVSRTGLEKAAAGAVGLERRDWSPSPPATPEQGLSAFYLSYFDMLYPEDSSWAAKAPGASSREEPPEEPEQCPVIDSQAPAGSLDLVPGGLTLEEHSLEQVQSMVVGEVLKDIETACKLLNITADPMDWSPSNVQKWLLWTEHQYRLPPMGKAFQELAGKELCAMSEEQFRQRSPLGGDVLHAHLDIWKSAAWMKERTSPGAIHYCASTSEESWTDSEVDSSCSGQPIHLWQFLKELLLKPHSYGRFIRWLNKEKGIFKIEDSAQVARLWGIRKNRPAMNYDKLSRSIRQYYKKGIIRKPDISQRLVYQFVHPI
An outline of the steps:
as §1

The next experiment has as its target T5, ETV7 (Homo sapiens, UniProt Q9Y603 1-341).
T5 sequence: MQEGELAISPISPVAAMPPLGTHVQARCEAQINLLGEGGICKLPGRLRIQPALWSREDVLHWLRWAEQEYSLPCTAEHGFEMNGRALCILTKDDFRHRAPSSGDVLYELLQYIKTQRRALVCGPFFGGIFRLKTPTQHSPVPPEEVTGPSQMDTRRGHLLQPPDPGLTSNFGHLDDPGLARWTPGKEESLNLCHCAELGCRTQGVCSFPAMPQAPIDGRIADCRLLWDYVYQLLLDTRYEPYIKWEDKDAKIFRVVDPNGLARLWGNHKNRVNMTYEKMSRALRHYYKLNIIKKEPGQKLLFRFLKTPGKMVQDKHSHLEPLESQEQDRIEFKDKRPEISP
Summed up: as §1

The next experiment has as its target T6, ELF5 (Homo sapiens, UniProt Q9UKW6-2 1-255).
T6 sequence: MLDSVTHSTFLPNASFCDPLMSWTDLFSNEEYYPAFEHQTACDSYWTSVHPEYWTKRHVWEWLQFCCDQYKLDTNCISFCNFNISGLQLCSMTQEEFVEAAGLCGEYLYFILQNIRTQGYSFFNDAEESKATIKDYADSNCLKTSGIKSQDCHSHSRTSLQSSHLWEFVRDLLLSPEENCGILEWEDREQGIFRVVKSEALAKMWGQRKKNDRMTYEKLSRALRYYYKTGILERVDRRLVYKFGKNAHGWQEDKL
Summed up:
as §1

A further experiment addresses T7, ETV3 (Homo sapiens, UniProt P41162-2 1-143).
T7 sequence: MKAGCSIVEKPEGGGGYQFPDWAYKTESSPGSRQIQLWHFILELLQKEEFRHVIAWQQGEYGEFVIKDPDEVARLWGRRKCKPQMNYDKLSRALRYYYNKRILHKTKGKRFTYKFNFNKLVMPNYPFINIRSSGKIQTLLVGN
An outline of the steps:
as §1

A further experiment has as its target ETV6 (Homo sapiens, UniProt P41212 1-452). Summed up:
as §1

ETV6, sequence (P41212 whole entry): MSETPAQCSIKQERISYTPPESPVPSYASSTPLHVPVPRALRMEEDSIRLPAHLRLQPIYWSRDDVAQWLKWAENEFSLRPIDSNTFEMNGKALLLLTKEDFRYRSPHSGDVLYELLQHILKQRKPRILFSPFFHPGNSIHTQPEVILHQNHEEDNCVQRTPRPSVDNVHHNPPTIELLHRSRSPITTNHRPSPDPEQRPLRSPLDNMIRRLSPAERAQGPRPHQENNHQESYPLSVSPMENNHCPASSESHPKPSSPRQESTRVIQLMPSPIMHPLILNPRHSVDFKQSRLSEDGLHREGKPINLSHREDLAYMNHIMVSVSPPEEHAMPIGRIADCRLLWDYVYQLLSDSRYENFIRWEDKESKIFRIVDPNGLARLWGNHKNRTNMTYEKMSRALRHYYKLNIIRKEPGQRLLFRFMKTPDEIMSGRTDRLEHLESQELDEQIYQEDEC

For the sequence CTTTTG, the binding signal in the experiment with ERF is 1.62 fold enrichment (6-mer frequency, TF over GST control); in the experiment with ETV3L, 1.31 fold enrichment (6-mer frequency, TF over GST control); in the experiment with ETS2 it was 1.45 fold enrichment (6-mer frequency, TF over GST control); in the experiment with SPDEF, 1.46 fold enrichment (6-mer frequency, TF over GST control); with ETV7, 1.44 fold enrichment (6-mer frequency, TF over GST control); with ELF5 it was 1.28 fold enrichment (6-mer frequency, TF over GST control). Moreover, the binding signal with ETV3 is 1.24 fold enrichment (6-mer frequency, TF over GST control); with ETV6, 1.46 fold enrichment (6-mer frequency, TF over GST control).
As for AATTTA, the binding signal is 1.27 fold enrichment (6-mer frequency, TF over GST control) in the experiment with ERF; 1.25 fold enrichment (6-mer frequency, TF over GST control) in the experiment with ETV3L; 1.18 fold enrichment (6-mer frequency, TF over GST control) with ETS2; 1.12 fold enrichment (6-mer frequency, TF over GST control) in the experiment with SPDEF; 1.28 fold enrichment (6-mer frequency, TF over GST control) in the experiment with ETV7; 1.26 fold enrichment (6-mer frequency, TF over GST control) with ELF5. The binding signal with ETV3 was 1.22 fold enrichment (6-mer frequency, TF over GST control); with ETV6, 1.33 fold enrichment (6-mer frequency, TF over GST control).
Take ATTTGG: the binding signal in the experiment with ERF was 1.54 fold enrichment (6-mer frequency, TF over GST control); with ETV3L, 1.46 fold enrichment (6-mer frequency, TF over GST control); in the experiment with ETS2 it was 1.38 fold enrichment (6-mer frequency, TF over GST control); in the experiment with SPDEF, 1.34 fold enrichment (6-mer frequency, TF over GST control); in the experiment with ETV7, 1.41 fold enrichment (6-mer frequency, TF over GST control); with ELF5, 1.37 fold enrichment (6-mer frequency, TF over GST control). Besides, the binding signal with ETV3 is 1.35 fold enrichment (6-mer frequency, TF over GST control); with ETV6, 1.45 fold enrichment (6-mer frequency, TF over GST control).
As for ACCAAT, the binding signal is 1.32 fold enrichment (6-mer frequency, TF over GST control) with ERF; 1.28 fold enrichment (6-mer frequency, TF over GST control) with ETV3L; 1.39 fold enrichment (6-mer frequency, TF over GST control) with ETS2; 1.24 fold enrichment (6-mer frequency, TF over GST control) with SPDEF; 1.29 fold enrichment (6-mer frequency, TF over GST control) with ETV7; 1.23 fold enrichment (6-mer frequency, TF over GST control) with ELF5. For the same sequence, the binding signal with ETV3 is 1.29 fold enrichment (6-mer frequency, TF over GST control); with ETV6, 1.34 fold enrichment (6-mer frequency, TF over GST control).
AATAAT: the binding signal with ERF is 1.52 fold enrichment (6-mer frequency, TF over GST control); in the experiment with ETV3L it was 1.35 fold enrichment (6-mer frequency, TF over GST control); with ETS2, 1.42 fold enrichment (6-mer frequency, TF over GST control); with SPDEF it was 1.21 fold enrichment (6-mer frequency, TF over GST control); in the experiment with ETV7, 1.23 fold enrichment (6-mer frequency, TF over GST control); with ELF5 it was 1.29 fold enrichment (6-mer frequency, TF over GST control). For the same sequence, the binding signal with ETV3 was 1.27 fold enrichment (6-mer frequency, TF over GST control); with ETV6, 1.34 fold enrichment (6-mer frequency, TF over GST control).
On to TTTCGA, for which the binding signal is 1.61 fold enrichment (6-mer frequency, TF over GST control) with ERF; 1.54 fold enrichment (6-mer frequency, TF over GST control) with ETV3L; 1.42 fold enrichment (6-mer frequency, TF over GST control) with ETS2; 1.34 fold enrichment (6-mer frequency, TF over GST control) in the experiment with SPDEF; 1.29 fold enrichment (6-mer frequency, TF over GST control) with ETV7; 1.42 fold enrichment (6-mer frequency, TF over GST control) in the experiment with ELF5. Also, the binding signal is 1.41 fold enrichment (6-mer frequency, TF over GST control) with ETV3 and 1.33 fold enrichment (6-mer frequency, TF over GST control) with ETV6.
ATAGAA: the binding signal with ERF was 1.1 fold enrichment (6-mer frequency, TF over GST control); with ETV3L, 1.1 fold enrichment (6-mer frequency, TF over GST control); with ETS2, 1.07 fold enrichment (6-mer frequency, TF over GST control); with SPDEF, 1.02 fold enrichment (6-mer frequency, TF over GST control); in the experiment with ETV7, 1.16 fold enrichment (6-mer frequency, TF over GST control); with ELF5, 1.04 fold enrichment (6-mer frequency, TF over GST control). Moreover, the binding signal in the experiment with ETV3 is 1.1 fold enrichment (6-mer frequency, TF over GST control); with ETV6, 1.13 fold enrichment (6-mer frequency, TF over GST control).
